High-throughput results deposited in PubChem BioAssay by National Center for Advancing Translational Sciences (NCATS).
Cycloheximide cs = counter-screen for Shiga toxin inhibitors: cycloheximide protein synthesis inhibition; cell reporter, cycloheximide protein synthesis inhibition counterscreen; max response, %; 300,000 tested, 12% active; AID 2314; in the data active means max response mostly above about 13%, no sharp cut-off; inactive means mostly below about 14%; further: read at 38.3 µM for the half of the compounds with a filed dose
NS1 function inh = blocks influenza NS1 protein function; Potency, µM (series often up to 46.1 µM); 270,000 tested, 0.4% active; AID 2326; further: actives are rising curves; nearly all actives have a fitted effect of over 50% in size
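S. cerevisiae expressing influenza A NS1, grown in glucose, washed, then diluted 1:100 into pH 6.0 -URA galactose medium with 23 nl compound. Growth recovery read as OD600; NS1-free strain serves as control.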
SARS PLpro yeast = inhibitors of SARS-CoV papain-like protease in yeast. S. cerevisiae expressing SARS-CoV PLpro, growth rescue. Potency, µM (doses to about 32.9 µM), hits mostly activators. 330,000 tested, 0.19% active; further: nearly all actives have a fitted effect of over 55% in size
Shiga toxin inh = Shiga toxin inhibition; Vero cells, Shiga toxin protein synthesis inhibition reporter; inhibition, % at 38.7 µM; 290,000 tested, 9.2% active; AID 2315; in the data active means inhibition mostly above about 28%, no sharp cut-off; inactive means mostly below about 43%
Pf growth 48h = P. falciparum growth inhibition at 48 hours (one generation). P. falciparum luciferase growth in erythrocytes, 48 h. Potency, µM (titrated, usually from 28.7 µM), hits mostly inhibitors. 310,000 tested, 5.9% active. AID 504832; active means well fitted inhibition curve with a large enough effect; inconclusive means small, poorly fitted or top-dose-only effect, or another doubt; inactive means no such curve, though single readings can be large or run the other way
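A one-generation exposure of luciferase-tagged malaria parasites in RPMI 1640/Albumax erythrocyte culture, 37 C and 5% CO2. Inhibition is inferred from decreased luminescence after adding detection reagent.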
Pf growth 96h = P. falciparum growth inhibition at 96 hours; 320,000 tested, 6.9% active; Potency, µM (top dose mostly 28.7 µM), usual class: inhibitors; AID 504834; P. falciparum luciferase reporter growth, 96 h; active means well fitted inhibition curve with a large enough effect; inconclusive means small, poorly fitted or top-dose-only effect, or another doubt; inactive means no such curve, though single readings can be large or run the other way
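Two parasite generations (96 h, 37 C, 5% CO2) of compound exposure in infected erythrocytes (0.05% parasitemia, 2% hematocrit). Luciferase-reporter P. falciparum; decreased luminescence indicates inhibited growth, aimed at apicoplast-acting delayed death.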
A number is an active result; n = inactive; u = inconclusive; x = no result given; [ ] = remark or other dose. An excerpt weighted towards active compounds, which were near 21% of everything screened. Unless noted, the call rests on the fitted dose curve.

SMILES	Cycloheximide cs	NS1 function inh	SARS PLpro yeast	Shiga toxin inh	Pf growth 48h	Pf growth 96h
CSc1nc(-c2ccccc2)nc(NC(C)=O)c1C(C)=O	n	x	n	n	n	u
Cc1cccc(N2CCN(C(=O)[C@H](C)N3C(=O)C4CC=CCC4C3=O)CC2)c1C (some centres not stated)	x	x	n	x	x	x
CN(C)C(=O)c1ccc(-c2nnc(NCc3ccccc3)c3ccccc23)cc1	n	n	u	n	13µM	2.9µM
COc1ccc(Cl)cc1NC(=O)CN(C)C(=O)Cc1n[nH]c(=O)c2ccccc12	x	x	n	x	n	n
COc1ccc(C(=O)CSc2n[nH]c(-c3ccco3)n2)cc1	n	n	n	n	n	1.2µM
O=C(CSc1nc2sccc2c(=O)[nH]1)N1CCN(c2ccccc2)CC1	n	n	n	n	u	u
N#CC(C#N)=C1NC2(CCCC2)Cc2ccccc21	n	n	n	n	u	3.3µM
CCN(CC)S(=O)(=O)c1ccc(N2CCOCC2)c(NC(=O)c2ccccc2F)c1	n	x	n	n	n	n
O=C(/C=C/c1ccccc1Cl)Nc1cccc(O)c1	26	x	n	78	n	n
CN1CCN(C(=O)COc2ccc3ccccc3c2)CC1	14	n	n	31	n	n
COc1ccc(NC(=O)C2CCN(S(=O)(=O)c3ccc(C)cc3)CC2)cc1OC	n	n	n	n	n	5.2µM
CCCCCCC(=O)N1CCCC(c2nc(-c3cccc(OC)c3)no2)C1 (configuration not stated)	n	n	n	n	n	n
CCOc1ccc(-n2nc3ccc(NC(=O)c4ccc5c(c4)OCCO5)cc3n2)cc1	n	n	n	n	n	n
O=C(CSc1nc2nc(-c3cccs3)cc(C(F)(F)F)c2c(=O)[nH]1)C(F)(F)F	n	n	n	n	x	n
Cc1ccc(C(=O)N(Nc2nc3ccccc3s2)C(=O)c2ccc(C)cc2)cc1	10	n	n	n	n	u
CN1CCN(c2ccc(N)c(N3CCN(C)CC3)c2)CC1	n	n	n	n	x	x
CC1(C)CC(=O)C2=C(C1)N1C(=C(C#N)C2c2ccc(Cl)cc2)N=C(N)c2ccccc21 (configuration not stated)	n	n	n	n	u	13.1µM
COc1cc(NC(=O)C(C)Oc2ccccc2)ccc1NC(=O)COc1ccccc1 (configuration not stated)	n	n	n	n	u	n
COc1ccc(OC)c(S(=O)(=O)NCc2cn3cccc(C)c3n2)c1	n	n	n	n	n	n
CCOC(=O)C[n+]1c(C)ccc2c1CCC2	n	n	n	n	n	8.3µM
CC(CCc1ccccc1)NCc1ccncc1 (configuration not stated)	n	n	n	n	n	n
O=C(N/N=C/c1cc([N+](=O)[O-])ccc1O)c1ccc(COc2ccc3c(c2)CCC3)o1	n	n	n	n	u	9.28µM
Cc1cc(C(=O)NCc2ccccc2Cl)n(-c2ccccc2)n1	n	n	n	n	n	n
CCOC(=O)c1c(S(=O)(=O)N2CCCC2)c(C)n(C)c1C	n	n	n	n	n	12µM
CC(C)CCNc1nc(-c2ccco2)c2c(c1C#N)CCCC2	n	n	n	n	x	13µM
SMILES	Cycloheximide cs	NS1 function inh	SARS PLpro yeast	Shiga toxin inh	Pf growth 48h	Pf growth 96h
CCCSc1nsc(SCCC)c1C#N	21.5	n	n	46.4	x	u
CCOC(=O)Cn1nnc(-c2ccc(S(C)(=O)=O)cc2)n1	n	n	n	n	n	n
CC(/C=C/c1ccccc1)=N/O	19	n	n	n	n	n
COc1ccc(CNC(=O)c2ccc(Cn3cc(Cl)cn3)o2)cc1	n	n	n	n	n	n
COc1ccccc1NC(=O)c1ccc(NC(=O)C2CC2C)cc1 (configuration not stated)	x	x	n	x	x	x
CCOC(=O)c1cc(C#N)c(N2CCN(C)CC2)nc1-c1ccccc1	n	n	n	n	u	u
CNC(=O)c1ccsc1NC(=O)CS(=O)(=O)c1ccccc1	x	x	n	x	n	n
O=C(c1cc(C2CC2)nn1-c1ccccc1)N1CCN(Cc2ccccc2F)CC1	x	x	n	x	u	n
O=C(Nc1ccc(F)c(F)c1)c1ccc2c(c1)OCO2	94	n	n	100	n	2.3µM
FC(F)(F)C(Oc1nc(NC2CCCCC2)nc(N2CCOCC2)n1)C(F)(F)F	n	n	n	n	12µM	u
CC(CC(=O)N1CCN(c2cccc(Cl)c2)CC1)S(=O)(=O)c1ccc2c(c1)NC(=O)CO2 (configuration not stated)	n	n	n	n	u	u
CN(Cc1ccc(F)cc1)C(=O)CNC(=O)c1ccc2c(c1)OCO2	x	x	n	x	n	u
CCCCOC(=O)C1=C(C)NC(=O)NC1c1ccc(N(C)C)cc1 (configuration not stated)	n	n	n	n	n	n
CCC(C)(C)C1CCC2(CC1)NC(=O)N(CC(=O)N1CCN(S(=O)(=O)c3cc(C)ccc3C)CC1)C2=O (configuration not stated)	n	n	u	n	n	n
Cc1cc(Br)cc(/C=N/NC(=O)c2ccc3c(c2)OCO3)c1O	17.3	n	n	25.7	13.1µM	13.1µM
COc1ccccc1-c1nnc(SCc2ccccn2)n1C	n	n	n	n	n	n
Cc1cc(C(=O)Nc2c(C)n(C)n(-c3ccccc3)c2=O)c2ccccc2n1	n	n	n	n	n	n
Cn1c2c(c3ccccc31)CCN1CCC[C@]21c1ccccc1	n	n	n	n	n[0.00184 µM]	8.3µM
Cn1nccc1C(=O)N1CCCC(C(=O)c2cccc3ccccc23)C1 (configuration not stated)	n	n	n	n	n	n
COCCN(CC(=O)Nc1cccc(S(=O)(=O)N2CCCC2)c1)Cc1nc2ccccc2c(=O)[nH]1	x	x	n	x	10µM	u
COc1cc(OC)cc(-c2nnc(SCC(=O)N3CCOCC3)o2)c1	n	n	u	n	3.7µM	n
CCn1c(-c2ccccc2)c[nH]c1=S	n	n	n	n	n	u
O=C1CN(C(=O)/C=C/c2ccccc2)CCN1	n	n	n	n	n	n
CCC(=O)Nc1cccc(C(=O)Nc2nccs2)c1	n	n	n	n	n	n
Cc1cc(C(=O)COC(=O)c2ccccc2NCCO)c(C)n1CC1CCCO1 (configuration not stated)	88.7	n	n	111.9	n	n
SMILES	Cycloheximide cs	NS1 function inh	SARS PLpro yeast	Shiga toxin inh	Pf growth 48h	Pf growth 96h
CCOc1ccc(-n2nc3cc(C)c(N)cc3n2)cc1	32	n	n	48	n	u
CC1(C2CC2)NC(=O)N(CC(=O)Nc2ccc(SC(F)F)cc2)C1=O (configuration not stated)	x	x	n	x	x	x
CCCOC(=O)Nc1cc(OC)ccc1[N+](=O)[O-]	24.6	x	n	n	n	n
CCCn1nnc(NC(=O)c2cccc(OCC)c2)n1	45	n	n	130	n	x
CCn1c(O)c(/C=N/NC(=O)c2ccncc2)c(=O)[nH]c1=S	n	n	n	n	n	n
CC(C)(C)c1ccc(OCCn2ccccc2=O)cc1	37	n	n	93	n	n
[O-][n+]1cccc(C(O)c2ccccc2)c1 (configuration not stated)	n	n	n	x	n	n
Cn1ncc2c(=O)n(/N=C/c3ccccc3)cnc21	n	n	n	n	n	n
CSCCC(NC(=O)COc1ccccc1)C(=O)NC1CCC(C)CC1 (configuration not stated)	x	x	n	x	n	n
Oc1ccc(CN2CCCCC2)nc1-c1ccccc1	n	n	n	n	0.522µM	u
COc1cc(NCCCC(C)N)c2ncccc2c1 (configuration not stated)	n	u	n	n	0.262µM	0.849µM
O=C(Nc1ccc2c(c1)OCCO2)c1ccc(Cl)cc1	28	n	n	n	n	u
